Data on 76 compounds can be found in PubChem BioAssay AID463173 (ICCB-Longwood Screening Facility, Harvard Medical School, 2010).

The campaign covered roughly 52,000 compounds. About 4,300 (8.3%) were called active. No stated cut-off is given here; in the data, active means survival mostly below about 52% (no sharp cut-off); inactive means mostly above about 56%. For the sample, actives were picked, then their nearest neighbours and some compounds at random.

This test deals with DeltatarO mutant. Nature of the test: growth inhibition of S. aureus wild type versus tarO mutant, primary screen, teichoic acid synthesis inhibitors, RN4220, OD600 (AID 463173). To be noted: OD600, 18 h, hits give low values, concentration not given here.
`COc1ccc(C(C(=O)NC2CCCCC2)N(CCN2CCOCC2)C(=O)Cc2c[nH]c3ccccc23)cc1OC` (stereo unspecified): the survival was 59% (inactive).

Consider `Cc1ccc(-n2nc(C)c3c2NC(=O)CSC3c2ccc(O)cc2)cc1Cl` (stereo unspecified), for which the survival is 73% (inactive).

As for `CN1CCN(c2oc(-c3ccc(COc4ccccc4)o3)nc2C#N)CC1`, the survival is 41% (active).

With `CSc1ccc(/C=C/c2nc3ccccc3c(=O)n2-c2cccc(Cl)c2C)cc1`, the survival was 80% (inactive).

For `Cc1ccccc1-n1c(/C=C/c2ccc(O)cc2)nc2ccccc2c1=O`, the survival is 35% (active).

Turning to `COc1cccc(-n2c(/C=C/c3cccc(C)c3)nc3ccccc3c2=O)c1`, the survival is 0% (active).

In the case of `O=C(Nc1ccc2c(c1)OCCO2)c1cccn(Cc2cccc([N+](=O)[O-])c2)c1=O`, the survival is 94% (inactive).

Take `Nc1c(C(=O)Nc2ccc(Cl)c(C(F)(F)F)c2)sc2nc3c(cc12)N1CCC3CC1`: the survival was 4% (active).

As to `COc1ccc(NC(=O)CN2C(=O)C(C)N=C(c3ccccc3)c3ccccc32)cc1OC` (stereo unspecified), the survival was 116% (inactive).

Take `CCc1cccc(NC(=O)CN2C(=O)CN=C(c3ccccc3F)c3cc(Cl)ccc32)c1`: the survival is 94% (inactive).

For `CNC(=O)Oc1c(Cl)cc(Cl)cc1Cl`, the survival is 96% (inactive).

For the compound `N#Cc1cc2c(nc1SCC(=O)Nc1ccc(Cl)c(C(F)(F)F)c1)C1CCN2CC1`, the survival was -1% (active).

On to `COc1cccc(/C=C/c2nc3ccccc3c(=O)n2-c2ccc(Cl)cc2)c1OC`, for which the survival is 88% (inactive).

Consider `Cc1cccc(NC(=O)Cn2cc(C(=O)c3ccccc3)c3ccccc32)c1`, for which the survival was 130% (inactive).

As for `CCCC1=Nc2cc(C(=O)NC3CCC(C)CC3)ccc2Sc2ccccc21` (stereo unspecified), the survival was 39% (active).

Regarding `N#Cc1cc2c(nc1SCC(=O)Nc1cccc(F)c1)C1CCN2CC1`, the survival was -4% (active).

`O=C(CNC1CCCCC1)N1CCC2(CC1)OCCO2`: the survival was 116% (inactive).

For `CCOC(=O)c1ccc(NC(=O)c2cccn(Cc3ccccc3F)c2=O)cc1`, the survival is 86% (inactive).

In the case of `Cc1ccc(-c2nc(CN3C(=O)CN=C(c4ccccc4)c4ccccc43)c(C)o2)cc1`, the survival is 49% (inactive).

As for `Cc1ccc(OCC(=O)Nc2ccc(Cl)cc2C(=O)c2ccccc2)cc1C`, the survival was 69% (inactive).

As to `CCN1CCN(Cc2nnnn2C(C)(C)C)CC1`, the survival was 100% (inactive).

Take `Cc1ccc(-n2c(/C=C/c3ccc(Br)s3)nc3ccccc3c2=O)cc1C`: the survival is 90% (inactive).

For the compound `CCOC(=O)C1=C(C)OC(N)=C(C#N)C12C(=O)N1c3c(cccc32)C(C)CC1(C)C` (stereo unspecified), the survival was 51% (inactive).

Turning to `CCN(CC)C(=O)c1ccc(NC(=O)c2ccc(-c3nn(C)c(=O)c4ccccc34)cc2)cc1`, the survival is 68% (inactive).

With `CCN(CC)C(=O)c1ccc(NC(=O)Cn2nc(-c3ccc(C)cc3)c3ccccc3c2=O)cc1`, the survival was 50% (inactive).

For `CN1CCN(Cc2cn3ccccc3n2)CC1`, the survival was 104% (inactive).

With `CSc1ccc(C(c2c(O)c3ccccc3oc2=O)c2c(C)n(C)n(-c3ccccc3)c2=O)cc1` (stereo unspecified), the survival was 128% (inactive).

Take `O=C(c1ccc2c(c1)N(Cc1ccc(F)cc1Cl)C(=O)c1ccccc1S2)N1CCC2(CC1)OCCO2`: the survival was 101% (inactive).

With `O=c1c2ccccc2nc(/C=C/c2ccccc2O)n1-c1ccc(Br)cc1`, the survival was 41% (active).

With `COc1ccc(OCC(=O)N2CCN(CCc3ccncc3)CC2)cc1`, the survival was 82% (inactive).

`CCOc1ccc(CN(CCc2ccc3c(c2)OCO3)Cc2cccc(OC)c2)cc1`: the survival was 44% (inactive).

On to `Cc1ccc(Cn2cccc(C(=O)Nc3ccc4c(c3)OCO4)c2=O)cc1`, for which the survival is 75% (inactive).

For the compound `O=C(Nc1ccc(Cl)cc1C(=O)c1ccccc1)c1cc(Cl)cc(Cl)c1`, the survival is 150% (inactive).

Consider `CCSc1nnc(NC(=O)c2cccn(Cc3ccc(Cl)cc3)c2=O)s1`, for which the survival is 73% (inactive).

On to `N#Cc1cc(F)c(N2CCNCC2)cc1Cl`, for which the survival was 74% (inactive).

Consider `O=C(COc1ccc(Br)cc1)Nc1ccc(Cl)cc1C(=O)c1ccccc1`, for which the survival was 83% (inactive).

On to `O=C(Nc1ccc(Br)cc1C(=O)c1ccccc1)c1ccccc1`, for which the survival is -1% (active).

Consider `O=C1NC(=O)C(=Cc2ccc(N3CCOCC3)cc2)C(=O)N1`, for which the survival was 80% (inactive).

For the compound `COc1ccc(OC)c(NC(=O)Cn2cc(C(=O)c3ccccc3)c3ccccc32)c1`, the survival was 59% (inactive).

`CCOC(=O)c1ccc(NC(=O)c2sc3nc4c(cc3c2N)N2CCC4CC2)cc1`: the survival is 68% (inactive).

Regarding `COc1ccc(N=C2SCCCN2C)cc1`, the survival is 99% (inactive).

Take `Cc1c(/C(CC(C)C)=N/O)c2ccccc2n1C`: the survival was 79% (inactive).

With `c1cc(CN2CCNCC2)ccn1`, the survival was 105% (inactive).

`CC(C)n1cc(C(=O)N(C2CC2)C(C(=O)NC2CCCC2)c2ccccc2)cn1` (stereo unspecified): the survival was 101% (inactive).

For `CN1C2CCC1CC(OC(=O)C1(c3ccccc3)CCCC1)C2` (stereo unspecified), the survival was 116% (inactive).

Consider `COc1ccc(C(c2c(O)c3ccccc3oc2=O)c2c(C)n(C)n(-c3ccccc3)c2=O)cc1` (stereo unspecified), for which the survival was 57% (inactive).

As for `CC(N)Cc1cn(Cc2ccccc2)c2ccccc12` (stereo unspecified), the survival is 112% (inactive).

On to `COc1ccc(/C=C/c2nc3ccccc3c(=O)n2-c2ccc(C)cc2)cc1O`, for which the survival is 85% (inactive).

For the compound `CN(C)C(=O)Oc1cccc2cccnc12`, the survival was 76% (inactive).

As to `Cc1cccnc1-n1c(C)nc2ccccc2c1=O`, the survival is 76% (inactive).

Take `COc1cccc(-n2c(/C=C\c3ccc(Cl)cc3)nc3ccccc3c2=O)c1`: the survival was 30% (active).

With `N#Cc1cc2c(nc1SCC(=O)Nc1ccc(C(F)(F)F)cc1)C1CCN2CC1`, the survival is 8% (active).

Consider `COc1ccc(NC(=O)CCc2nc(C3=CCN(Cc4cccc(C)c4)CC3)no2)c(OC)c1`, for which the survival is 91% (inactive).

With `Cc1cccc(OC(C)C(=O)NCC2(N(C)C)CCCCC2)c1C` (stereo unspecified), the survival is 92% (inactive).

`Cc1ccc(Cn2cccc(C(=O)Nc3nc4ccc(C)cc4s3)c2=O)cc1`: the survival is 117% (inactive).

On to `COc1ccccc1CNCCc1ccccc1`, for which the survival is 95% (inactive).

For `Cc1ccc(NC(=O)N(Cc2ccc3c(c2)OCO3)C2CCN(Cc3ccccc3)CC2)cc1Cl`, the survival was 128% (inactive).

As for `Cc1cccc(-n2c(/C=C/c3c[nH]c4ccccc34)nc3ccccc3c2=O)c1`, the survival is 26% (active).

As for `CC1=CC(=O)C2=C(C)CC(O)C3C(C)C(=O)OC3C12` (stereo unspecified), the survival was 100% (inactive).

As to `Cc1nnc(NC(=O)c2cccn(Cc3ccccc3F)c2=O)s1`, the survival was 94% (inactive).

As for `Cc1ccccc1-n1nc(C)c2c1NC(=O)CSC2c1ccc(Cl)cc1` (stereo unspecified), the survival was 21% (active).

As to `CCOC(=O)c1ccc(NC(=O)CSc2nc3c(cc2C#N)N2CCC3CC2)cc1`, the survival was 76% (inactive).

Consider `O=C(COc1ccc(Cl)cc1)Nc1ccc(Cl)cc1C(=O)c1ccccc1`, for which the survival was 83% (inactive).

As to `Cn1c(=O)n(C)c2cc(CNCCc3ccccc3F)ccc21`, the survival was 68% (inactive).

Consider `COc1ccccc1-n1c(/C=C/c2ccccc2)nc2ccccc2c1=O`, for which the survival is 67% (inactive).

For `COc1ccc(CN2CCN(C(=O)COc3ccccc3)CC2)c(OC)c1`, the survival is 184% (inactive).

For the compound `COc1cc(C(c2c(O)c3ccccc3oc2=O)c2c(C)n(C)n(-c3ccccc3)c2=O)ccc1O` (stereo unspecified), the survival was 53% (inactive).

Consider `O=C(COc1ccccc1Cl)N1CCN(CCc2ccncc2)CC1`, for which the survival is 95% (inactive).

As to `O=C1/C(=C\c2cc3c(cc2Cl)OCO3)N2CCC1CC2`, the survival was 87% (inactive).

Turning to `O=C(CCc1nc(C2=CCN(Cc3cccc(Cl)c3)CC2)no1)Nc1ccccc1F`, the survival was 81% (inactive).

For `Cc1ccc(-n2c(/C=C/c3cc(Br)cs3)nc3ccccc3c2=O)cc1`, the survival is 74% (inactive).

As to `CCN(CC)C(=O)c1ccc(NC(=O)CCn2nc(-c3ccc(C)cc3)c3ccccc3c2=O)cc1`, the survival was 61% (inactive).

As for `Cc1ccc(NC(=O)CN2C(=O)CN=C(c3ccccc3)c3ccccc32)cc1Cl`, the survival was 122% (inactive).

Take `Cc1nc2ccccc2c(=O)n1-c1cccc(O)c1`: the survival was 96% (inactive).

`CCc1ccc(OCC(=O)N2CCN(CCc3ccncc3)CC2)cc1`: the survival was 98% (inactive).

As for `Cc1ccc(-n2c(/C=C/c3ccccc3)nc3ccccc3c2=O)cc1Cl`, the survival was 68% (inactive).
